Source: PubChem BioAssay (NCATS)
Results filed as inconclusive are left out. The source made the active and inactive calls. Unless noted, calls follow the shape of the dose curve; as a rule, active = well fitted curve in the direction sought with a large enough effect; inconclusive = small, poorly fitted or top-dose-only effect, or another doubt; inactive = no such curve, though single readings can be large; an effect the other way counts as inactive or inconclusive.

Legend:
[1] = molecular target: Voltage-gated inwardly rectifying potassium channel KCNH2 (Homo sapiens) (UniProt Q12809); assay: qHTS Assay for Small Molecule Inhibitors of the Human hERG Channel Activity (AID 588834);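 also: lower thallium flux fluorescence means stronger hERG block; nearly all actives have a fitted effect of over 50% in size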; also: potency is read from the fitted curve at half-maximal effect
Voltage-gated inwardly rectifying potassium channel KCNH2 (Homo sapiens), sequence (Q12809 whole entry, looked up): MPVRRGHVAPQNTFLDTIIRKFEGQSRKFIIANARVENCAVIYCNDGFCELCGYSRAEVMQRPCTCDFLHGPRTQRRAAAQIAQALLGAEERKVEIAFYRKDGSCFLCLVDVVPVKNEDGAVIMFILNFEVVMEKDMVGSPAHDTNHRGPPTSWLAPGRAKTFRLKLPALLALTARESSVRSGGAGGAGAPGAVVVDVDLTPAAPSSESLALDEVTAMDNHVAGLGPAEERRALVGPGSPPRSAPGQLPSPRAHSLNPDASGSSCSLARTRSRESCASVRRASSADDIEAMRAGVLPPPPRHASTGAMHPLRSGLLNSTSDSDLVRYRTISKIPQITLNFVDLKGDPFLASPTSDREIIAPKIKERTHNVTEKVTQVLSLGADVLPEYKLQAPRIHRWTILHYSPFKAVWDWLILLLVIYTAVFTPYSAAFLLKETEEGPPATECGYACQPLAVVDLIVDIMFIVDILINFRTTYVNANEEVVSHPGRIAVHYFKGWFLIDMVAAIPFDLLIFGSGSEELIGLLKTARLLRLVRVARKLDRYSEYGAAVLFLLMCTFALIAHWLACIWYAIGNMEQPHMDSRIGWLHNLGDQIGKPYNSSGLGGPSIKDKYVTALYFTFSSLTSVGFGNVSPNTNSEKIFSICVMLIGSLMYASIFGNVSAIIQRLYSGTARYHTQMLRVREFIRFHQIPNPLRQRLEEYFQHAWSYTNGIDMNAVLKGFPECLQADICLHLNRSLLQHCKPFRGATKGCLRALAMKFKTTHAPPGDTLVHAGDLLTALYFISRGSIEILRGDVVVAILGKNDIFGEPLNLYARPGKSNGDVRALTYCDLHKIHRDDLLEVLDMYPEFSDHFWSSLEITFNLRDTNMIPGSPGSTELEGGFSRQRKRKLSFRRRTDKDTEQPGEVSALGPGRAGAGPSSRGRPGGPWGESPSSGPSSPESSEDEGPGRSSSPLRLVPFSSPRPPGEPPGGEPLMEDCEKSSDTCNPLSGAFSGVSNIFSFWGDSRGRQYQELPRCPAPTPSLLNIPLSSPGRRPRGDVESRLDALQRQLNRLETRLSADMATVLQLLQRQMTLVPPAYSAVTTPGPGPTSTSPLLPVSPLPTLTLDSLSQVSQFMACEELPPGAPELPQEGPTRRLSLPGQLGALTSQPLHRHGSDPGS
Procedure, shortened: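 Measured: FluxOR fluorescence after thallium stimulation in U2OS cells transduced with hERG by baculovirus. Compounds pre-incubated around 10 min; medium Opti-MEM with 2% FCS. AC50 from Hill equation.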

[2] = molecular target: Luciferin 4-monooxygenase (Photinus pyralis) (UniProt P08659); assay: Biochemical firefly luciferase enzyme assay for NPC (AID 624030); also: nearly all actives have a fitted effect of over 70% in size; also: potency is read from the fitted curve at half-maximal effect
Luciferin 4-monooxygenase (Photinus pyralis), sequence (P08659 whole entry, looked up): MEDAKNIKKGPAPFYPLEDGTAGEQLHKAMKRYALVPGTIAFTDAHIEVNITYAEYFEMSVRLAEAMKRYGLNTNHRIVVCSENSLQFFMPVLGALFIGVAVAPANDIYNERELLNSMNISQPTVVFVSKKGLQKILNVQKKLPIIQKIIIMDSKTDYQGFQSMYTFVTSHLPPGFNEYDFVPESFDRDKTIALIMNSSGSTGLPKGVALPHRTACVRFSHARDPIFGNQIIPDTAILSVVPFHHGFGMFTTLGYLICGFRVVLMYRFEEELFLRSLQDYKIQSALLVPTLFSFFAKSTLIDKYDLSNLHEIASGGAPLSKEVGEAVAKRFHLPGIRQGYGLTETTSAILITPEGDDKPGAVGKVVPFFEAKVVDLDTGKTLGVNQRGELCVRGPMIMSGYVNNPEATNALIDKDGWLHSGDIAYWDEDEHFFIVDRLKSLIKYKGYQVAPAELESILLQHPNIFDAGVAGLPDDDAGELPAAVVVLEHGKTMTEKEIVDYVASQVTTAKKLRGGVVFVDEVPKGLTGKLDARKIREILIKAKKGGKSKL
Procedure, shortened: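 Direct inhibition of firefly luciferase enzyme (10 nM final, 50 mM Tris Acetate) assessed by luminescence within 5 minutes. Percent activity scaled between DMSO and PTC124 positive control, with concentration-effect curves classified by fit quality and response.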

[3] = S16 Schwann cell viability assay (CellTiter-Glo assay) (AID 624031); also: nearly all actives have a fitted effect of over 70% in size; also: potency is read from the fitted curve at half-maximal effect
Procedure, shortened: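 Native S16 Schwann cells (rat), serum-containing medium, overnight attachment then 24 h drug exposure at 37 °C/5% CO2. CellTiter-Glo ATP signal; normalized to cell-free and vehicle wells.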

[4] = S16 Schwann cell PMP22 intronic element firefly luciferase assay (AID 624032); also: nearly all actives have a fitted effect of over 30% in size; also: potency is read from the fitted curve at half-maximal effect
Procedure, shortened: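 Luciferase reporter of PMP22 intronic-element expression in stably transfected S16 rat Schwann cells, read by ONE-Glo luminescence after 24 h compound exposure at 37 C. Activity scaled between DMSO (0%) and positive-control PTC124; concentration-effect curves quality-classified.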

[5] = S16 Schwann cell PMP22 intronic element beta-lactamase assay (AID 624044; calls by dose curve; also: nearly all actives have a fitted effect of over 15% in size)
Procedure, shortened: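 Rat S16 Schwann cells with beta-Lac driven by a PMP22 intronic element, compound-treated 24 h at 37 °C. LiveBLAzer FRET B/G read: 460 nm normalized to potassium clavulanate vs DMSO; 535 nm FRET as viability; concentration-effect curves classified.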

[6] = molecular target: Glutaminase kidney isoform, mitochondrial (Homo sapiens) (UniProt O94925); assay: qHTS for Inhibitors of Glutaminase (GLS): LOPAC Validation (AID 624146);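 also: glutamate product detected by oxidase and peroxidase coupled Amplex red fluorescence gain; series mostly up to about 46 µM; nearly all actives have a fitted effect of over 60% in size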
Glutaminase kidney isoform, mitochondrial (Homo sapiens), sequence (O94925 whole entry, looked up, canonical isoform): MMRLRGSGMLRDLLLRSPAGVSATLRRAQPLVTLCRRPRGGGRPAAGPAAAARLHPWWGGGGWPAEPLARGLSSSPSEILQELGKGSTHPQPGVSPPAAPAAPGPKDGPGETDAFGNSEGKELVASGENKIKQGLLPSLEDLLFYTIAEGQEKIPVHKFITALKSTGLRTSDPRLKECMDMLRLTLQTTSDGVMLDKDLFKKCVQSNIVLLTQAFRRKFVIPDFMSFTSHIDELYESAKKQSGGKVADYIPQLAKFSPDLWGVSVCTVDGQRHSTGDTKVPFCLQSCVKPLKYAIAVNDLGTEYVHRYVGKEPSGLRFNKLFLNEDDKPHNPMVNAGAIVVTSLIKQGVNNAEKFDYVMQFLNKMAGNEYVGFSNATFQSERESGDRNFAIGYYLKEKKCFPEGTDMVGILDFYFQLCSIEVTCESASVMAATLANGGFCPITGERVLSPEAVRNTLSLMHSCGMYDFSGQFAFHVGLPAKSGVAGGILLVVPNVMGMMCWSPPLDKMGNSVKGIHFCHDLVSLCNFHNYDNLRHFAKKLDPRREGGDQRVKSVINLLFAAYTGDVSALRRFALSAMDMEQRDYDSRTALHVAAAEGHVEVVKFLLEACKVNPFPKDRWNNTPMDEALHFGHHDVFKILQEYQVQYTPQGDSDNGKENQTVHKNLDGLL
Procedure, shortened: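 Human kidney-isoform GLS in 45 mM KH2PO4 pH 8.2, 0.02% Tween-20, with compound, started with 1mM L-Glutamine (added stock). Glutamate oxidase/HRP/Amplex red coupled fluorescence read at start and after 30 min at RT.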

[7] = qHTS of Trypanosoma Brucei Inhibitors: LOPAC Validation (AID 624147)
Procedure, shortened: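 In this concentration-response screen, enzyme-free wells defined baseline while DMSO plates tracked drift. Each reaction combined TbPYK, substrate, compound and 130 uM ADP for 45 min at room temperature. Kinase-Glo Plus luminescence gave the signal.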

[8] = molecular target: Glucagon-like peptide 1 receptor (Homo sapiens) (UniProt P43220); assay: qHTS of GLP-1 Receptor Agonists: LOPAC Validation (AID 624148);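 also: luminescence from a luciferase reporter switched on by cAMP; higher luminescence signal means agonism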
Glucagon-like peptide 1 receptor (Homo sapiens), sequence (P43220 whole entry, looked up): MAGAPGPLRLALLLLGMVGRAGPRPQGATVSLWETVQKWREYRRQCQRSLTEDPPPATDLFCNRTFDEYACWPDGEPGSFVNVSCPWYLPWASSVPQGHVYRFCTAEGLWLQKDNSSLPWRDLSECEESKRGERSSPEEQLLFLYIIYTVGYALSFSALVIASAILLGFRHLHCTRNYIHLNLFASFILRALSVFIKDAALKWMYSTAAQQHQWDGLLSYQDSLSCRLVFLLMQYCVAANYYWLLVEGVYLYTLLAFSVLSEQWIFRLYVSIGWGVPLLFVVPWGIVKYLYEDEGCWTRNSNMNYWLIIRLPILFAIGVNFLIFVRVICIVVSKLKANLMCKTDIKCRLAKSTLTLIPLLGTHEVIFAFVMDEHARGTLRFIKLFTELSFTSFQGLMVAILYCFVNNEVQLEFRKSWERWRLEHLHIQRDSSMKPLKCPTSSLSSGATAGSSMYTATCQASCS
Excerpt: The overall goal of this project was to develop a novel assay for discovering small molecule ligands for class B1 G protein-coupled receptors (GPCRs). Very few agonists (or inverse agonists) with generally weak activity for this entire group of physiologically important receptors are known to date. To establish proof-of-principle that this critical bottleneck can be overcome with a suitable screening approach, our studies focused on the class B1 receptor for glucagon-like peptide-1 (GLP-1R), a potential therapeutic target for diabetes and neurodegenerative disease.
The assay was developed in a "mix and measure" format using a cell-based functional readout. Toward this goal, stably transfected HEK293 cell clones were established that co-express (i) a cAMP-responsive luciferase reporter gene, and (ii) GLP-1Rs that upon ligand interaction either stimulate (agonists) or inhibit (inverse agonists) luciferase activity. In different cell lines to be used for screening, expressed GLP-1Rs are specifically optimized for high sensitivity detection of either weak agonists (hypersensitive receptor) or inverse agonists (constitutively active receptor mutant). In addition, control cell lines were developed that express either the cAMP-responsive reporter gene without recombinant GLP-1Rs (enabling initial exclusion of GLP-1R independent effects of candidate probes), or the reporter gene together with wild type GLP-1Rs (for confirmation of probe activity at this receptor), or the reporter gene in combination with the constitutively active orphan receptor GPR119 (enabling initial exclusion of GLP-1R independent inhibitory effects of candidate inverse agonists).
To that end, this assay was optimized for 1536-well format and screened against the MLSMR.
NIH Molecular Libraries Probe Production Network [MLPCN]
NIH Chemical Genomics Center [NCGC]
PI Name: Martin Beinborn, Tufts Medical Center
In a white solid 1536-well plate, 6 uL of cells are dispensed in DMEM without phenol red, 10% Nu serum, and 1% pen-strep medium. The plates are then incubated for 12 hours at 37 deg C at 5% CO2 before 23 nL of compounds are added. After a 4-6 hr incubation at37 deg C and 5% CO2, 3 uL of detection reagent are added and after a 12 min incubation at RT, a luminescent read is obtained on the ViewLux.

[9] = qHTS of Nrf2 Activators: LOPAC Validation (AID 624149)
Procedure, shortened: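 AREc32 cells carrying an ARE-driven firefly luciferase were grown overnight in OPTI-MEM with 5% FBS, then exposed to compounds for 24 hr at 37 deg C. Luciferase signal was read after 30 min with Steady-Glo at RT.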

Measured: Potency

CC(=O)Oc1ccc(C)cc1
inactive: [1] | [2] | [3] | [4]

Cc1cc(C)cc(OCC2CNC(=O)O2)c1 (centres undefined)
inactive: [1] | [2] | [3] | [4]

CC(=O)NC(=O)c1ccccc1O
inactive: [1] | [2] | [3] | [4]

CN1CCN(c2c(F)cc3c(=O)c(C(=O)O)cn4c3c2SCC4)CC1
inactive: [1] | [2] | [3] | [4]

COc1ccc(CN(CCN(C)C)c2ncccn2)cc1
inactive: [1] | [2] | [3] | [4]

CCCCCCCCNC(C)C(O)c1ccc(SC(C)C)cc1 (centres undefined)
active: [1] 0.631 µM | [3] 14.4 µM | [4] 22.8 µM
inactive: [2]

CC(C)CCCC(C)N (centres undefined)
inactive: [1] | [2] | [3] | [4]

CCN(CC)CCOc1ccc2c(c1)C(=O)c1cc(OCCN(CC)CC)ccc1-2
active: [4] 8.09 µM
inactive: [1] | [2] | [3]

O=C1C(O)=C(O)C(=O)C(O)=C1O
inactive: [1] | [2] | [3] | [4]

CC1CCc2c(N3CCC(O)CC3)c(F)cc3c(=O)c(C(=O)O)cn1c23 (centres undefined)
inactive: [1] | [2] | [3] | [4]

CCN(CC)CCOC(=O)C1(c2ccccc2)CCCC1
inactive: [1] | [2] | [3] | [4]

O=C(NC1CCN(CCc2c[nH]c3ccccc23)CC1)c1ccccc1
active: [1] 0.891 µM
inactive: [2] | [3] | [4]

CC(=O)NCCCCCC(=O)O
inactive: [1] | [2] | [3] | [4]

COP(=O)(OC)OC(c1ccc(Cl)cc1)P(=O)(OC)OC (centres undefined)
inactive: [1] | [2] | [3] | [4]

Cc1ncc(CO)c(C=O)c1O
inactive: [1] | [2] | [3] | [4]

COC(=O)C(c1ccccc1Cl)N1CCc2sccc2C1 (centres undefined)
inactive: [1] | [2] | [3] | [4]

CCN1/C(=C/C=C/c2sc3ccccc3[n+]2CC)Sc2ccccc21
active: [1] 1.41 µM | [2] 12.8 µM | [3] 4.05 µM | [4] 2.03 µM

CN1CCN(c2cc3c(cc2F)c(=O)c(C(=O)O)cn3-c2ccc(F)cc2)CC1
inactive: [1] | [2] | [3] | [4]

CC(C)Cc1ccc(CC(=O)O)cc1
inactive: [1] | [2] | [3] | [4]

N=C(N)N1CCc2ccccc2C1
inactive: [1] | [2] | [3] | [4]

OCc1ccccn1
inactive: [1] | [2] | [3] | [4]

CCCc1ncc(C[n+]2ccccc2C)c(N)n1
inactive: [1] | [2] | [3] | [4]

CCOC(=O)c1ccc(N)cc1
inactive: [1] | [2] | [3] | [4]

CC(=O)Nc1ccc(OC(=O)c2ccccc2OC(C)=O)cc1
inactive: [1] | [2] | [3]
active: [4] 32.2 µM

O=C(Nc1cccc(C2=NCCN2)c1)Nc1cccc(C2=NCCN2)c1
inactive: [1] | [2] | [3] | [4]

CCc1ccc(C(=O)C(C)CN2CCCCC2)cc1 (centres undefined)
inactive: [1] | [2] | [3] | [4]

Cc1nc(-c2ccc(Cl)cc2)oc1COC(C)(C)C(=O)O
inactive: [1] | [2] | [3] | [4]

CC(=O)OCC(=O)[C@H]1CC[C@H]2[C@@H]3CCC4=CC(=O)CC[C@]4(C)[C@H]3CC[C@]12C
inactive: [1] | [2] | [3] | [4]

CCC(C(=O)OCCOCCN(CC)CC)c1ccccc1 (centres undefined)
inactive: [1] | [2] | [3] | [4]

CC(=O)Nc1ccc(CC(=O)O)cc1
inactive: [1] | [2] | [3] | [4]

CC(=O)Nc1ccc(S(=O)(=O)Nc2ccc([N+](=O)[O-])cc2)cc1
inactive: [1] | [2] | [3] | [4]

C#C[C@]1(O)CC[C@H]2[C@@H]3CCC4=Cc5oncc5C[C@]4(C)[C@H]3CC[C@@]21C
inactive: [1] | [2] | [3] | [5]

CCOC(=O)Nc1ccc2c(c1)N(C(=O)CCN1CCOCC1)c1ccccc1S2
inactive: [1] | [2] | [3] | [5]

Cc1c(-c2ccccc2)oc2c(C(=O)OCCN3CCCCC3)cccc2c1=O
inactive: [1] | [2] | [3] | [5]

O=C(NCCc1c[nH]c2ccccc12)c1cccnc1
inactive: [1] | [3] | [4] | [5]

NC(N)=NCc1cccc(I)c1
inactive: [1] | [2] | [3] | [4] | [5] | [6] | [7] | [8] | [9]

CCCCCCCCCCCCCC[N+](C)(C)Cc1ccccc1
inactive: [2] | [5]
active: [1] 7.94 µM | [4] 32.2 µM

CCOC(=O)[C@H](CCc1ccccc1)N[C@@H](C)C(=O)N1[C@H](C(=O)O)C[C@H]2CCCC[C@@H]21
inactive: [1] | [2] | [3] | [4] | [5] | [6] | [7] | [8] | [9]

CN(Cc1ccc(C(C)(C)C)cc1)Cc1cccc2ccccc12
active: [1] 7.94 µM
inactive: [2] | [4] | [5]

CC(C)(C)NC[C@H](O)COc1nsnc1N1CCOCC1
inactive: [1] | [2] | [3] | [4] | [6] | [7] | [8] | [9]

NC(=S)N/N=C/c1cccnc1
inactive: [1] | [2] | [4] | [5]

c1ccc(CC2=NCCN2)cc1
inactive: [1] | [2] | [3] | [5]

NCCNC(=O)c1ccc(Cl)cn1
inactive: [1] | [2] | [4]

Cc1ccc(-c2ncc(Cl)cc2-c2ccc(S(C)(=O)=O)cc2)cn1
inactive: [1] | [2] | [3] | [5]
